Data: publication PMC7862700, “An all-to-all approach to the identification of sequence-specific readers for epigenetic DNA modifications on cytosine”

Experiments:
Assay in all cases: DAPPL (digital affinity profiling via proximity ligation, sequencing); 10 mM Tris-HCl pH 7.5, 50 mM NaCl, 1 mM DTT, 4% glycerol, room temperature, 30 min; GST-TFs on glutathione beads, 16-mer random dsDNA library, 0.1% formaldehyde crosslink after washing; high values mean tight binding
Settings in all cases: protein: recombinant; tags: N-terminal GST; dsDNA, one strand shown
FLI1 = molecular target: T1, FLI1 (Homo sapiens, UniProt Q01543 1-452)
T1 sequence: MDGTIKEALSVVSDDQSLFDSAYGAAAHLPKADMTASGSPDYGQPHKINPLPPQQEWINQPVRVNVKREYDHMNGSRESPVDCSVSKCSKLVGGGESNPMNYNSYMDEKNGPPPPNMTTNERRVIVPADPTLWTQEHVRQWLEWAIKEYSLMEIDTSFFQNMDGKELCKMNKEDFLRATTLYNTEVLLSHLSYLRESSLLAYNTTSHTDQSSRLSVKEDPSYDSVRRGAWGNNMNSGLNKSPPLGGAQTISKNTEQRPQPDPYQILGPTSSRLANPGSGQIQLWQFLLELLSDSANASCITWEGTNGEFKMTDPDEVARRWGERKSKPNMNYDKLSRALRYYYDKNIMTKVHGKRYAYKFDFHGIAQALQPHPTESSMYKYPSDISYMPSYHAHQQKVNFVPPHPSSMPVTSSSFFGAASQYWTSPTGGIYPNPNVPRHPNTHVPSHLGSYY
Procedure, shortened: (§1)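 The binding signal reported is, for every hexamer, its read frequency for a factor over its read frequency for the tag-only sample. Reads came from pools of yeast-expressed, GST-fused human transcription factors on glutathione beads, barcoded with DNA and mixed with that sample, which were incubated with 200 nmole of a random double-stranded 16-mer DNA library in Tris/NaCl/DTT/glycerol buffer at room temperature for 30 min. After washing, the pools were crosslinked with 0.1% formaldehyde, proximity-ligated with BsaI/T4 ligase for 1 h at 37 °C, PCR-amplified and sequenced on an Illumina NextSeq500.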

ELK1 = molecular target: T2, ELK1 (Homo sapiens, UniProt P19419 1-428)
T2 sequence: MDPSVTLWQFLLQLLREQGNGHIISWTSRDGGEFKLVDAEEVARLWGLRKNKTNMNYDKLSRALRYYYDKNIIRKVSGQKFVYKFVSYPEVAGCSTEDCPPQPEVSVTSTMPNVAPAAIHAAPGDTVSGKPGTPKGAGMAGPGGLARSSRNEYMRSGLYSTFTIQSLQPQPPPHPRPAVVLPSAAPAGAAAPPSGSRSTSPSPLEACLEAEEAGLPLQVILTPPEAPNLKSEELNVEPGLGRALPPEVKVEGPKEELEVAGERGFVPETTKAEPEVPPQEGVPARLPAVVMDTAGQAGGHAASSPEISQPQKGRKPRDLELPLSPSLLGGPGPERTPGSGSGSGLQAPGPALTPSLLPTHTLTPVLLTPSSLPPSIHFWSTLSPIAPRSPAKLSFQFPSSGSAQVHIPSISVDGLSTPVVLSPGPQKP
Procedure, shortened: as §1

GABPA = molecular target: T3, GABPA (Homo sapiens, UniProt Q06546 1-454)
T3 sequence: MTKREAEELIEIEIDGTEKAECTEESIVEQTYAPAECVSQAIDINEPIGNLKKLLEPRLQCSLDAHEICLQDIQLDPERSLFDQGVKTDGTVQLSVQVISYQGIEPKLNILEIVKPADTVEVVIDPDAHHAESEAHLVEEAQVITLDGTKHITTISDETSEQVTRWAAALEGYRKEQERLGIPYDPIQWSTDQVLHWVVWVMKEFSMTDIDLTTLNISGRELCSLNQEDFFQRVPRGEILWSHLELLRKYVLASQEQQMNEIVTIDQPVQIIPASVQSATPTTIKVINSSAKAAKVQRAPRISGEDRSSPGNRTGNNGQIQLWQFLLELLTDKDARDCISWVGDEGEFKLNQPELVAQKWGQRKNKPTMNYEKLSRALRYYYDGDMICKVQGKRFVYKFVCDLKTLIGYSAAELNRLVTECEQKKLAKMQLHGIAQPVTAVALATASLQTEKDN
Procedure, shortened: as §1

ERG = molecular target: T4, ERG (Homo sapiens, UniProt P11308 1-479)
T4 sequence: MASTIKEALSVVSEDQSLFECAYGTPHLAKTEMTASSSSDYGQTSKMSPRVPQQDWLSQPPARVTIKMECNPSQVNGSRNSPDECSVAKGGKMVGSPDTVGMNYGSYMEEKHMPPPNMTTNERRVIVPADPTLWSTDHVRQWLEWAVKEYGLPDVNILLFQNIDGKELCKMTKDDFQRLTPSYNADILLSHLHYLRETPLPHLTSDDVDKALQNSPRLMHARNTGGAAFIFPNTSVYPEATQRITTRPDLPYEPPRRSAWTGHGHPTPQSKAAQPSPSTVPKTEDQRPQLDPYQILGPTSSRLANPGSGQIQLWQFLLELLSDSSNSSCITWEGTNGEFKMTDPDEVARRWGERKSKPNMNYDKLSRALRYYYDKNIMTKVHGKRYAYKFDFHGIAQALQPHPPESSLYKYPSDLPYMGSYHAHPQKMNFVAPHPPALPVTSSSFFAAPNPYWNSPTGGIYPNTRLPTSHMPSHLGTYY
Procedure, shortened: as §1

ELF1 = ELF1 (Homo sapiens, UniProt P32519 1-619)
Procedure, shortened: as §1

EHF = molecular target: T5, EHF (Homo sapiens, UniProt Q9NZC4 1-300)
T5 sequence: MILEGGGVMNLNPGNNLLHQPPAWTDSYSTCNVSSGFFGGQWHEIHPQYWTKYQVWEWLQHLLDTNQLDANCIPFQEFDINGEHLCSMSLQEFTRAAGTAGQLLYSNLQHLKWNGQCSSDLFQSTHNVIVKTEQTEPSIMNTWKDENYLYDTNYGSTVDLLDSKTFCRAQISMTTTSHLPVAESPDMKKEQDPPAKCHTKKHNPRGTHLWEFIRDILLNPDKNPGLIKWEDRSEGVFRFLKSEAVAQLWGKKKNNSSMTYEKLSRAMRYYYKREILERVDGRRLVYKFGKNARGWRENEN
Procedure, shortened: as §1

SPI1 = SPI1 (Homo sapiens, UniProt P17947 1-270)
Procedure, shortened: as §1

ELK3 = molecular target: T6, ELK3 (Homo sapiens, UniProt P41970 1-407)
T6 sequence: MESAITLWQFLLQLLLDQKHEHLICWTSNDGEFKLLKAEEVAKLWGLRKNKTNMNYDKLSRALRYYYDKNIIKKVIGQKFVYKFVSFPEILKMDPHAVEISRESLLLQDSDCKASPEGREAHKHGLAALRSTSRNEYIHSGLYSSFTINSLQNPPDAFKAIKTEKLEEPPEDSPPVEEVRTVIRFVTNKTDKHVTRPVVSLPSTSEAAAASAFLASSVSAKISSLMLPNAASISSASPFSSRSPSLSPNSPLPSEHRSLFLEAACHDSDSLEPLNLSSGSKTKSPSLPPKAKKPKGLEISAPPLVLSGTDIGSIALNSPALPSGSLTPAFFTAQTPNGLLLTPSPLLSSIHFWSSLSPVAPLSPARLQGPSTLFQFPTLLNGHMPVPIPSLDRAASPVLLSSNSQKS
Procedure, shortened: as §1

SPIB = SPIB (Homo sapiens, UniProt Q01892 1-262)
Procedure, shortened: as §1

Sequence of SPIB (Q01892 whole entry): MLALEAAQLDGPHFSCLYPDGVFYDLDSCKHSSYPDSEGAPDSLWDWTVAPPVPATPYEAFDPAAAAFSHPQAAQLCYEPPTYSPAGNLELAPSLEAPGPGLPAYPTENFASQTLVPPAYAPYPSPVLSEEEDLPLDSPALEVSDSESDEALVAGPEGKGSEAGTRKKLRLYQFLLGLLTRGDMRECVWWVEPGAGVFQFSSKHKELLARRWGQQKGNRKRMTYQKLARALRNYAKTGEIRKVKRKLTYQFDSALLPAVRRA
Sequence of ELF1 (P32519 whole entry): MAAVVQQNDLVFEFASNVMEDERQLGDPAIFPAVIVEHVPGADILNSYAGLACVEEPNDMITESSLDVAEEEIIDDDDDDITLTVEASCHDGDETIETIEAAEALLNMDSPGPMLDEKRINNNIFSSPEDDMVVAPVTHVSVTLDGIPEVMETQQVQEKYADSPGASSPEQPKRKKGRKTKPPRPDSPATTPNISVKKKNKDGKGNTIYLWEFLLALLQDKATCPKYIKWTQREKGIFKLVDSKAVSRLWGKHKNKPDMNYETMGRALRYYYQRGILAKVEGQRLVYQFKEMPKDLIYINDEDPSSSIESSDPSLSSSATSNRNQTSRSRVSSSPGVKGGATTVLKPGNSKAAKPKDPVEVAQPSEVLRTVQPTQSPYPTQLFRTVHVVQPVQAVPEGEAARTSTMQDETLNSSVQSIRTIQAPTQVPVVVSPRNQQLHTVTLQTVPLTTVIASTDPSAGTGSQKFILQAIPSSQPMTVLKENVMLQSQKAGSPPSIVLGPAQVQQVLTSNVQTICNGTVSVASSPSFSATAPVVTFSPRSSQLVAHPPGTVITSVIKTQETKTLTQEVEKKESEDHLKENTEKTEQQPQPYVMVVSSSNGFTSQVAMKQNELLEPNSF

| Sequence | binding signal (FLI1) | binding signal (ELK1) | binding signal (GABPA) | binding signal (ERG) | binding signal (ELF1) | binding signal (EHF) | binding signal (SPI1) | binding signal (ELK3) | binding signal (SPIB) |
| --- | --- | --- | --- | --- | --- | --- | --- | --- | --- |
| ATGAAG | 1.1 fold enrichment (6-mer frequency, TF over GST control) | 1.1 fold enrichment (6-mer frequency, TF over GST control) | 1.04 fold enrichment (6-mer frequency, TF over GST control) | 1.1 fold enrichment (6-mer frequency, TF over GST control) | 1.04 fold enrichment (6-mer frequency, TF over GST control) | 1.06 fold enrichment (6-mer frequency, TF over GST control) | 1.05 fold enrichment (6-mer frequency, TF over GST control) | 1.05 fold enrichment (6-mer frequency, TF over GST control) | – |
| ATCTGA | 1.08 fold enrichment (6-mer frequency, TF over GST control) | 1.08 fold enrichment (6-mer frequency, TF over GST control) | 1.21 fold enrichment (6-mer frequency, TF over GST control) | 1.07 fold enrichment (6-mer frequency, TF over GST control) | 1.16 fold enrichment (6-mer frequency, TF over GST control) | 1.17 fold enrichment (6-mer frequency, TF over GST control) | – | 1.2 fold enrichment (6-mer frequency, TF over GST control) | 1.17 fold enrichment (6-mer frequency, TF over GST control) |
| TCGAAT | 1 fold enrichment (6-mer frequency, TF over GST control) | 1.09 fold enrichment (6-mer frequency, TF over GST control) | 1.12 fold enrichment (6-mer frequency, TF over GST control) | 1.08 fold enrichment (6-mer frequency, TF over GST control) | 1.11 fold enrichment (6-mer frequency, TF over GST control) | 1.02 fold enrichment (6-mer frequency, TF over GST control) | – | 1.15 fold enrichment (6-mer frequency, TF over GST control) | 1.07 fold enrichment (6-mer frequency, TF over GST control) |
| TGTCTG | 1 fold enrichment (6-mer frequency, TF over GST control) | 1.1 fold enrichment (6-mer frequency, TF over GST control) | 1.11 fold enrichment (6-mer frequency, TF over GST control) | 1.05 fold enrichment (6-mer frequency, TF over GST control) | 1.06 fold enrichment (6-mer frequency, TF over GST control) | – | 1.17 fold enrichment (6-mer frequency, TF over GST control) | – | 1.16 fold enrichment (6-mer frequency, TF over GST control) |
| AACGTA | 1.06 fold enrichment (6-mer frequency, TF over GST control) | 1.05 fold enrichment (6-mer frequency, TF over GST control) | 1.02 fold enrichment (6-mer frequency, TF over GST control) | 1.04 fold enrichment (6-mer frequency, TF over GST control) | 1.02 fold enrichment (6-mer frequency, TF over GST control) | 1.01 fold enrichment (6-mer frequency, TF over GST control) | – | 1.11 fold enrichment (6-mer frequency, TF over GST control) | – |
| CCTGGG | 1.16 fold enrichment (6-mer frequency, TF over GST control) | 1.18 fold enrichment (6-mer frequency, TF over GST control) | 1.15 fold enrichment (6-mer frequency, TF over GST control) | 1.16 fold enrichment (6-mer frequency, TF over GST control) | 1.18 fold enrichment (6-mer frequency, TF over GST control) | – | 1.11 fold enrichment (6-mer frequency, TF over GST control) | – | 1.08 fold enrichment (6-mer frequency, TF over GST control) |
| CACCTC | 1.12 fold enrichment (6-mer frequency, TF over GST control) | 1.15 fold enrichment (6-mer frequency, TF over GST control) | 1.2 fold enrichment (6-mer frequency, TF over GST control) | 1.17 fold enrichment (6-mer frequency, TF over GST control) | 1.2 fold enrichment (6-mer frequency, TF over GST control) | 1.27 fold enrichment (6-mer frequency, TF over GST control) | – | 1.09 fold enrichment (6-mer frequency, TF over GST control) | 1.1 fold enrichment (6-mer frequency, TF over GST control) |
| CACCGA | 1.01 fold enrichment (6-mer frequency, TF over GST control) | 1.01 fold enrichment (6-mer frequency, TF over GST control) | 1.08 fold enrichment (6-mer frequency, TF over GST control) | 1.08 fold enrichment (6-mer frequency, TF over GST control) | 1.11 fold enrichment (6-mer frequency, TF over GST control) | 1.08 fold enrichment (6-mer frequency, TF over GST control) | – | 1 fold enrichment (6-mer frequency, TF over GST control) | – |
